How the values were obtained:
Assay in all cases: DAPPL (digital affinity profiling via proximity ligation, sequencing); 10 mM Tris-HCl pH 7.5, 50 mM NaCl, 1 mM DTT, 4% glycerol, room temperature, 30 min; GST-TFs on glutathione beads, 16-mer random dsDNA library, 0.1% formaldehyde crosslink after washing; high values mean tight binding
Settings in all cases: protein: recombinant; tags: N-terminal GST; dsDNA, one strand shown
ETV5 = ETV5 (Homo sapiens, UniProt P41161 1-510)
Method in brief: (§1)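 GST fusions of human transcription factors were expressed in yeast and captured with glutathione beads. Once given DNA barcodes and pooled alongside a tag-only sample, they were incubated for 30 min at room temperature with 200 nmole of a random double-stranded 16-mer DNA library in Tris/NaCl/DTT/glycerol buffer, then washed, crosslinked (0.1% formaldehyde), proximity-ligated, PCR-amplified and sequenced on an Illumina NextSeq500. The binding signal of each hexamer is its read frequency for a factor divided by its frequency for the tag-only sample.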

ERF = biological target: T1, ERF (Homo sapiens, UniProt P50548 1-548)
T1 sequence: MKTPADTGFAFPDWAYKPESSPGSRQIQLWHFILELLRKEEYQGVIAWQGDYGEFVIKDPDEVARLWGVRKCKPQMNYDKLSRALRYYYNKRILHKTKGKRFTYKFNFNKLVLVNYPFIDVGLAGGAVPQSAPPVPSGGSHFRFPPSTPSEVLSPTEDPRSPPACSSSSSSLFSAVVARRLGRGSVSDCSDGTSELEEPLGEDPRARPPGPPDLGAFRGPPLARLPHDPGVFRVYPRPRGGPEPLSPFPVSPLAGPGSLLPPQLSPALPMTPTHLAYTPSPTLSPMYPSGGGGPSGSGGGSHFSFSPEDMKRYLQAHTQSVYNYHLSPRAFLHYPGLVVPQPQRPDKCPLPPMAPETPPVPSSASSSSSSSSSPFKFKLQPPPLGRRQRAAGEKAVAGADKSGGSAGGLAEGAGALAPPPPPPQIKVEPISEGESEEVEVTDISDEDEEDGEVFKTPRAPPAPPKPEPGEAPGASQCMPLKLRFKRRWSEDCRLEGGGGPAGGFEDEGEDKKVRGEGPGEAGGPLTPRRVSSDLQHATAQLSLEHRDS
Method in brief: as §1

ELK1 = biological target: T2, ELK1 (Homo sapiens, UniProt P19419 1-428)
T2 sequence: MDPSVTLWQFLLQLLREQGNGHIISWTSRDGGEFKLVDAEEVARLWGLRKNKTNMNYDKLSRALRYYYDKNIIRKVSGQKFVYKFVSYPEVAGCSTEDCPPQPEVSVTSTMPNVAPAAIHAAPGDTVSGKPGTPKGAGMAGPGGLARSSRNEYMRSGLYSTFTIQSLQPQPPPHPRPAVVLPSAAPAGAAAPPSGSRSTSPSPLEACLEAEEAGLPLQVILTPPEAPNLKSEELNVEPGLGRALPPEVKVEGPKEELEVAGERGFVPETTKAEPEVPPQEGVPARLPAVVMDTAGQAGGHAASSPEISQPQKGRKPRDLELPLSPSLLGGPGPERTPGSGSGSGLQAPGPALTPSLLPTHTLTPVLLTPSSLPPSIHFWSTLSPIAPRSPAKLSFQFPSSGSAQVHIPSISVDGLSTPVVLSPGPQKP
Method in brief: as §1

ERG = biological target: T3, ERG (Homo sapiens, UniProt P11308 1-479)
T3 sequence: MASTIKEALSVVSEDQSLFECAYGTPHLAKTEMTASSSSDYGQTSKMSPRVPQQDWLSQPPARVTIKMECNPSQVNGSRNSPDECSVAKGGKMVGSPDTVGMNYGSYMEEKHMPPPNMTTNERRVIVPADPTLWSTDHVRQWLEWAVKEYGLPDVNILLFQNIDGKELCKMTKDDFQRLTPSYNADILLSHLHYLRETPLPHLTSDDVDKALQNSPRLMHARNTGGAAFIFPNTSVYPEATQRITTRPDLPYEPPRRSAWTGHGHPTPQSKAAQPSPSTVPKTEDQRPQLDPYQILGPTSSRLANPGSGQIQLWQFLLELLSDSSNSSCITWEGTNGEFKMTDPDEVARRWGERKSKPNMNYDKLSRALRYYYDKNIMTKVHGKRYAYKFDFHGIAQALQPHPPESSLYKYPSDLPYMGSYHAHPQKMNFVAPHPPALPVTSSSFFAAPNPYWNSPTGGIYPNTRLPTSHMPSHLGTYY
Method in brief: as §1

EHF = biological target: T4, EHF (Homo sapiens, UniProt Q9NZC4 1-300)
T4 sequence: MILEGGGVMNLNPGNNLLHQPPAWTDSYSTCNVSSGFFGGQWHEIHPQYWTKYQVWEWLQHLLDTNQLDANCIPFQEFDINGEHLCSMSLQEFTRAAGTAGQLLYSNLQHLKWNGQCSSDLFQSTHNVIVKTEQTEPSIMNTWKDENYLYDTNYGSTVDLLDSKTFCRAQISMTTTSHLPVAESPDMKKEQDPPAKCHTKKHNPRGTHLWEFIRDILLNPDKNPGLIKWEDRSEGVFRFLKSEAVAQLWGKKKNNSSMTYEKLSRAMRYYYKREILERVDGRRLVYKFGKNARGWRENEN
Method in brief: as §1

SPIC = biological target: T5, SPIC (Homo sapiens, UniProt Q8N5J4 1-248)
T5 sequence: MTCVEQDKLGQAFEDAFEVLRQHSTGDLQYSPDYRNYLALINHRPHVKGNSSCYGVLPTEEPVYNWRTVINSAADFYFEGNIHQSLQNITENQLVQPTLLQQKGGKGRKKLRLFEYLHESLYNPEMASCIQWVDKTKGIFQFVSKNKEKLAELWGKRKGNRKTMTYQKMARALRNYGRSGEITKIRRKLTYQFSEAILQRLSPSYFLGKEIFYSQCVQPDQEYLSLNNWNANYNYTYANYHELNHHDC
Method in brief: as §1

ELF4 = ELF4 (Homo sapiens, UniProt Q99607 1-663)
Chain of ELF4 (Q99607 whole entry): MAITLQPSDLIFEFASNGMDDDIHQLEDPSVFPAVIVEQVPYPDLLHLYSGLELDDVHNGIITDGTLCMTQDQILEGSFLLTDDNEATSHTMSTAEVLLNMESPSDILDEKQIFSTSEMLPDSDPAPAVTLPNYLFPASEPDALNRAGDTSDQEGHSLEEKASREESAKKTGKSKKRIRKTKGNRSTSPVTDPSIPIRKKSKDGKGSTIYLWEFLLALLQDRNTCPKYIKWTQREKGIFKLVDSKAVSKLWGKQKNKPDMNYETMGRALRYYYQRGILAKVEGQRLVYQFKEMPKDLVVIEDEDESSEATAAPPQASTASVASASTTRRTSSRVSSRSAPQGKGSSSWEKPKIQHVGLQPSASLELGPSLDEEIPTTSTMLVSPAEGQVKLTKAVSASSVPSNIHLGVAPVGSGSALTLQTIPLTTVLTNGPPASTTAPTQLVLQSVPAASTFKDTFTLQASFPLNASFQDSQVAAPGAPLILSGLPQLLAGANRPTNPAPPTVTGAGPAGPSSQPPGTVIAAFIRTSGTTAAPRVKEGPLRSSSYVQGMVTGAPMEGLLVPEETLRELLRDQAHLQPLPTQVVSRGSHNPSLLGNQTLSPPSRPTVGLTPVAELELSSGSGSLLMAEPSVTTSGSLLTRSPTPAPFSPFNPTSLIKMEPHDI
Method in brief: as §1

ELK4 = biological target: T6, ELK4 (Homo sapiens, UniProt P28324-2 1-405)
T6 sequence: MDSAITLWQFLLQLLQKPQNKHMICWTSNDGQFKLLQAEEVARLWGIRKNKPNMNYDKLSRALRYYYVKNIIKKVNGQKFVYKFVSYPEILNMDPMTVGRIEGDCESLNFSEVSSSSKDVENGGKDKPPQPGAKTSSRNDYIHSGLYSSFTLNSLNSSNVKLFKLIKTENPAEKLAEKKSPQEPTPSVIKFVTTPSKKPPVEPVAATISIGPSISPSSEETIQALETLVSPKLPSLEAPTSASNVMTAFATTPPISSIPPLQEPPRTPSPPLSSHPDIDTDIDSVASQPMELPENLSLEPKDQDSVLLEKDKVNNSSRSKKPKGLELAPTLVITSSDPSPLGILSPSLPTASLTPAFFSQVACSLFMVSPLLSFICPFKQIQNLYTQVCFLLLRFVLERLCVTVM
Method in brief: as §1

ELF3 = biological target: T7, ELF3 (Homo sapiens, UniProt P78545 1-371)
T7 sequence: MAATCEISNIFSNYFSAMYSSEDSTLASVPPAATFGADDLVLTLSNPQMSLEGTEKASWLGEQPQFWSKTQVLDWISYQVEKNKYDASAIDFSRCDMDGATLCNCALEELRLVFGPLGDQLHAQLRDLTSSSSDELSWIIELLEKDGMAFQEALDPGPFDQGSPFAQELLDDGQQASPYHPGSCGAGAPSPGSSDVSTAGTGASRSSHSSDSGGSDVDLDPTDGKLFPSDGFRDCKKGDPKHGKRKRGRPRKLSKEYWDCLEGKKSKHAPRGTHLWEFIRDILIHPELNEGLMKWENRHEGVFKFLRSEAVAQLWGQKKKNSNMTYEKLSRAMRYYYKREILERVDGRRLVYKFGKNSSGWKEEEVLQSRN
Method in brief: as §1

ETV3L = biological target: T8, ETV3L (Homo sapiens, UniProt Q6ZN32 1-361)
T8 sequence: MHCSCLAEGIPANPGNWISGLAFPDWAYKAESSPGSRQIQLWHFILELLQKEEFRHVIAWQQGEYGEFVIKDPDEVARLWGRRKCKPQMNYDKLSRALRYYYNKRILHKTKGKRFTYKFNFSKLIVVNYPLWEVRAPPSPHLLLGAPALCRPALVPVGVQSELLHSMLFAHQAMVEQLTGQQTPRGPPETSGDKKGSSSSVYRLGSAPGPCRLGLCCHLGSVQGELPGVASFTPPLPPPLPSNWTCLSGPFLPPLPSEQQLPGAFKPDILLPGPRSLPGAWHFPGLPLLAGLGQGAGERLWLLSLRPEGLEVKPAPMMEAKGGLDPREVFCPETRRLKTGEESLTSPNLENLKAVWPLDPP
Method in brief: as §1

ETS2 = biological target: T9, ETS2 (Homo sapiens, UniProt P15036 1-469)
T9 sequence: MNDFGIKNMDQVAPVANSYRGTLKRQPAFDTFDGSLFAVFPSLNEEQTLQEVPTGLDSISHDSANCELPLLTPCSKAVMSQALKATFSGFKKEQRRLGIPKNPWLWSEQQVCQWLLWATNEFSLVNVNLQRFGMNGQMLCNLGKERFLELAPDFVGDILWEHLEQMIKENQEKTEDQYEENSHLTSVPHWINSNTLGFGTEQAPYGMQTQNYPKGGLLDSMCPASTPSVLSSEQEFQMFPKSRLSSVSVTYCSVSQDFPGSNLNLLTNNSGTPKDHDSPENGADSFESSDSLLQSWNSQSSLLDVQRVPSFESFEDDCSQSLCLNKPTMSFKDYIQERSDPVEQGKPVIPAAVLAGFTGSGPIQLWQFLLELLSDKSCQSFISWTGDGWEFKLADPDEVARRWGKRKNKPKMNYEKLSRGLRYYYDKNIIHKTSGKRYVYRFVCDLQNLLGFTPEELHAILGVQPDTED
Method in brief: as §1

SPDEF = biological target: T10, SPDEF (Homo sapiens, UniProt O95238 1-335)
T10 sequence: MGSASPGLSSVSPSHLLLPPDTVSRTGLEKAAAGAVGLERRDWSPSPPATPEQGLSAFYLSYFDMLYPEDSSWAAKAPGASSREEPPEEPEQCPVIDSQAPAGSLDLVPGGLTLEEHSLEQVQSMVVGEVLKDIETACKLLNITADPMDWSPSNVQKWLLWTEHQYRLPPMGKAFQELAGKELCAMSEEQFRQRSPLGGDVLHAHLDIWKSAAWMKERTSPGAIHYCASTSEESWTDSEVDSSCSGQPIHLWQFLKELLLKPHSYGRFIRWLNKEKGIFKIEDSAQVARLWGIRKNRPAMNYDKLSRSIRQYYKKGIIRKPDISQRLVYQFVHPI
Method in brief: as §1

ETV3 = biological target: T11, ETV3 (Homo sapiens, UniProt P41162-2 1-143)
T11 sequence: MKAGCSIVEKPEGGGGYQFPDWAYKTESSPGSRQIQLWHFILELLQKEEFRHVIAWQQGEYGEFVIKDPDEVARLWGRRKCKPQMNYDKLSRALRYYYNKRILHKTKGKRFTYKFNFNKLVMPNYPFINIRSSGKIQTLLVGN
Method in brief: as §1

ETV6 = ETV6 (Homo sapiens, UniProt P41212 1-452)
Chain of ETV6 (P41212 whole entry): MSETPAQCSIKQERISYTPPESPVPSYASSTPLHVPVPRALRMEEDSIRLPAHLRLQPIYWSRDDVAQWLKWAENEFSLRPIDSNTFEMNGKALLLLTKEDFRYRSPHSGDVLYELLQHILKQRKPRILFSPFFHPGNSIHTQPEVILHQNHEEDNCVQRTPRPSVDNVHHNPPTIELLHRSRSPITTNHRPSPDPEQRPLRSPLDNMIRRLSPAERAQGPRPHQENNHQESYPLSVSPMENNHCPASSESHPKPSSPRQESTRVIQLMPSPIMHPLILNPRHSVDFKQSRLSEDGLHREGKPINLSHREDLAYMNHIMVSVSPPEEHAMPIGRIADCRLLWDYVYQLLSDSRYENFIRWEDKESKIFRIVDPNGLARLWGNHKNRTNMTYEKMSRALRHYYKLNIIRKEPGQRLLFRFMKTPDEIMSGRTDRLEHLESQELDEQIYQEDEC
Method in brief: as §1

Chain of ETV5 (P41161 whole entry, the tested form may be a part): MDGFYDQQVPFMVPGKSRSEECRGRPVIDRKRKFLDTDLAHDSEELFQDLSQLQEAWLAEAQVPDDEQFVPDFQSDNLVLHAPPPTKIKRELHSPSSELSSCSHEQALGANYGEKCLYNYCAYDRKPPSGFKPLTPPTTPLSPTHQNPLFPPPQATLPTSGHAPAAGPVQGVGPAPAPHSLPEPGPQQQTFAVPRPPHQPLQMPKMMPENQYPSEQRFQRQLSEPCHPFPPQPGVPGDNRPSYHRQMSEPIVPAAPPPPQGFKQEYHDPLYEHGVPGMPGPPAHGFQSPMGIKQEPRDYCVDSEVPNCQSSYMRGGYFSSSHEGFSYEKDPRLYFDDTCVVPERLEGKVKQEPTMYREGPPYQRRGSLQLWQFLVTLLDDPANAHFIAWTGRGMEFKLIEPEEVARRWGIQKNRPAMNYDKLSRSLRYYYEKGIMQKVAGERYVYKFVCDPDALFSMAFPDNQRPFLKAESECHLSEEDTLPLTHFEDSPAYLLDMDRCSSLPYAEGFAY

Sequence | binding signal (ETV5) | binding signal (ERF) | binding signal (ELK1) | binding signal (ERG) | binding signal (EHF) | binding signal (SPIC) | binding signal (ELF4) | binding signal (ELK4) | binding signal (ELF3) | binding signal (ETV3L) | binding signal (ETS2) | binding signal (SPDEF) | binding signal (ETV3) | binding signal (ETV6)
CATAAG | 1 fold enrichment (6-mer frequency, TF over GST control) | 1 fold enrichment (6-mer frequency, TF over GST control) | – | – | – | – | – | – | – | – | – | – | – | –
TGGGTG | 1.02 fold enrichment (6-mer frequency, TF over GST control) | 1.06 fold enrichment (6-mer frequency, TF over GST control) | 1.09 fold enrichment (6-mer frequency, TF over GST control) | 1.01 fold enrichment (6-mer frequency, TF over GST control) | 1.01 fold enrichment (6-mer frequency, TF over GST control) | 1.03 fold enrichment (6-mer frequency, TF over GST control) | 1.01 fold enrichment (6-mer frequency, TF over GST control) | 1.07 fold enrichment (6-mer frequency, TF over GST control) | 1.03 fold enrichment (6-mer frequency, TF over GST control) | 1.08 fold enrichment (6-mer frequency, TF over GST control) | 1.07 fold enrichment (6-mer frequency, TF over GST control) | 1.01 fold enrichment (6-mer frequency, TF over GST control) | 1 fold enrichment (6-mer frequency, TF over GST control) | 1.21 fold enrichment (6-mer frequency, TF over GST control)
